According to PubChem BioAssay (Tox21):
Records with an inconclusive call do not appear. A call without a number means that no potency is given here. Activity calls are given as the source filed them. Calls follow the shape of the dose curve; as a rule, active = well fitted cell-killing curve with a large enough effect in the repeat runs; inconclusive = weak or mixed curves, or effect the other way; inactive = flat fitted curve, though single readings scatter.

experiment: qHTS RealTime-Glo MT Cell Viability Assay in HepG2 cells - 40 hour (AID 1224870); details: RealTime-Glo luminescence; series mostly up to 76.8 µM; also: nearly all actives have a fitted effect of over 50% in size
Text: National Center for Advancing Translational Sciences [NCATS]
NIH Chemical Genomics Center [NCGC]
U.S. Environmental Protection Agency [EPA]
National Institutes of Environmental Health Sciences [NIEHS]
National Toxicology Program [NTP]
U.S. Food and Drug Administration [FDA]
Measure of cell viability is critical in the cell-base assay. Analysis of cell viability is necessary for the characterization of cell responses to cytotoxic drugs and environmental stress. A RealTime-Glo MT Cell Viability Assay to monitor cell viability in real time of continues cell culture during 40 hours of compound treatment was used to screen Tox21 10K library compounds in HepG2 cells. The RealTime-Glo MT Cell Viability Assay is a nonlytic, homogeneous, bioluminescent method to measure cell viability in real time using a simple, plate-based method. The assay involves adding NanoLuc luciferase and a cell-permeant prosubstrate to cells in culture. Viable cells reduce the proprietary prosubstrate to generate a substrate for NanoLuc luciferase. This substrate diffuses from cells into the surrounding culture medium, where it is rapidly used by the NanoLuc Enzyme to produce a luminescent signal. The signal correlates with the number of viable cells, making the assay well suited for cytotoxicity studies.
Tox21 Assay Protocol Summary:
The mixture of HepG2 cell suspension and reagents were dispensed at 600cells/6 ul/well in 1536-well tissue culture treated black solid bottom plates using a Multidrop dispenser. After the assay plates were incubated at a 37 C/5% CO2 incubator for 5 hours, 23 nL of compounds dissolved in DMSO, positive and negative controls was transferred to the assay plate by a pintool work station. The plates were incubated at 37 C for 40 hours. The luminescence intensity were measured at 0h, 8h, 16h, 24h, 32h and 40h time points using ViewLux plate reader during compound treatment.
Potency is read from the fitted curve at half-maximal effect.

| Structure (SMILES) | Potency |
| --- | --- |
| N#Cc1cc(Br)c(O)c(Br)c1 | inactive |
| Cc1c(COC(=O)[C@@H]2[C@H](/C=C(\Cl)C(F)(F)F)C2(C)C)cccc1-c1ccccc1 | inactive |
| CCN(CC)N=O | inactive |
| CCCCNC(=O)n1c(NC(=O)OC)nc2ccccc21 | inactive |
| O=P(Oc1ccccc1)(Oc1ccccc1)Oc1ccccc1 | inactive |
| COP(=S)(OC)Oc1ccc([N+](=O)[O-])cc1 | inactive |
| c1nc[nH]n1 | inactive |
| CC(C)Oc1cc(-n2nc(C(C)(C)C)oc2=O)c(Cl)cc1Cl | inactive |
| c1ccc(P(c2ccccc2)c2ccccc2)cc1 | inactive |
| c1ccc(N=Nc2ccccc2)cc1 | inactive |
| C#CCOS(=O)OC1CCCCC1Oc1ccc(C(C)(C)C)cc1 (stereo not given) | inactive |
| O=[N+]([O-])c1cccc2ccccc12 | inactive |
| C[C@]12CCC(=O)C(O)=C1CC[C@@H]1[C@@H]2CC[C@]2(C)C(=O)CC[C@@H]12 | inactive |
| Nc1ccc(-c2ccccc2)cc1 | inactive |
| N[C@@H](Cc1ccc(N(CCCl)CCCl)cc1)C(=O)O | inactive |
| Cc1ccccc1[N+](=O)[O-] | inactive |
| CCOc1cc(C=O)ccc1O | inactive |
| COP(=O)(OC)OC | inactive |
| CN(C)C(=O)Nc1ccc(Cl)cc1 | inactive |
| Nc1ccc(Cl)c(Cl)c1 | inactive |

| Structure (SMILES) | Potency |
| --- | --- |
| CCN(CC)C(=O)SCc1ccc(Cl)cc1 | inactive |
| C1=Cc2cccc3cccc1c23 | inactive |
| CCC(C)(C)c1ccc(O)cc1 | inactive |
| CCN(N=O)C(N)=O | inactive |
| O=[N+]([O-])c1ccc(O)c([N+](=O)[O-])c1 | inactive |
| CCC(C)(c1ccc(O)cc1)c1ccc(O)cc1 | inactive |
| Nc1c(Cl)cc([N+](=O)[O-])cc1Cl | inactive |
| COC(=O)c1sccc1S(=O)(=O)NC(=O)Nc1nc(C)nc(OC)n1 | inactive |
| c1ccc(-c2cccc(-c3ccccc3)c2)cc1 | inactive |
| COc1ccc(C=O)cc1 | inactive |
| Oc1cc(Cl)ccc1Oc1ccc(Cl)cc1Cl | 44.7 µM (active) |
| CCc1cccc(CC)c1N(COC)C(=O)CCl | inactive |
| NNC(N)=S | inactive |
| CCC(CC)Nc1c([N+](=O)[O-])cc(C)c(C)c1[N+](=O)[O-] | inactive |
| Cc1ccc2c(c1N)C(=O)c1ccccc1C2=O | inactive |
| CCC(=O)O[C@H]1CC[C@H]2[C@@H]3CCC4=CC(=O)CC[C@]4(C)[C@H]3CC[C@]12C | inactive |
| Cc1cc(Cl)ccc1OCCCC(=O)O | inactive |
| Oc1cc(Cl)ccc1Cl | inactive |
| C=CC(=O)OCCO | inactive |
| O=C(O)C(F)(F)C(F)(F)C(F)(F)C(F)(F)C(F)(F)C(F)(F)C(F)(F)F | inactive |
